From the supplement of paper PMC13380429

System: Vero E6 infected with SARS-CoV-2
Experiment: inhibition of SARS-CoV-2 cytopathic effect; higher = more antiviral protection, active = above 15
Details: 48 h

Measured: inhibition of SARS-CoV-2 cytopathic effect

CC(C)c1cc(CNc2nc(Nc3cc(C4CC4)[nH]n3)cc(N3CCN(C)CC3)n2)on1
inactive: 1 nM 0.13% | 8.33 nM 1.15% | 100 nM 0.48% | 833.33 nM -4.78% | 10000 nM -15%

N=C(N)SCCc1ccc(OCc2ccc([N+](=O)[O-])cc2)cc1
inactive: 1 nM 1.92% | 8.33 nM -1.12% | 100 nM -0.47% | 833.33 nM -2.92% | 10000 nM -4.41%

COc1cc2c(c(OC)c1OC)-c1c(cc3c(c1OC)OCO3)C[C@H](C)[C@@](C)(O)C2 [schisandrol-B]
inactive: 1 nM 3.78% | 8.33 nM 3.17% | 100 nM 2.65% | 833.33 nM 2.33% | 10000 nM 1.68%

CC(=O)[C@H]1CC[C@H]2[C@@H]3CC[C@H]4C[C@H](O)CC[C@]4(C)[C@H]3C(=O)C[C@]12C [alfaxalone]
inactive: 1 nM -1.46% | 8.33 nM 0.56% | 100 nM -1.95% | 833.33 nM -1.55% | 10000 nM -4.57%

Cn1c(=O)cnn(CCCCN2CCN(c3ncccn3)CC2)c1=O
inactive: 1 nM 0.44% | 8.33 nM -0.24% | 100 nM 1.14% | 833.33 nM -0.77% | 10000 nM 1.05%

O=C(CC12CC3CC(CC(C3)C1)C2)Nc1cccc2nc(NCCNCCO)ccc12
inactive: 1 nM 3.46% | 8.33 nM 8.07% | 100 nM 0.57% | 833.33 nM 4.43% | 10000 nM 4.98%

COc1ccc2[nH]c(SCc3ncc(C)c(OC)c3C)nc2c1 [omeprazole-sulfide]
inactive: 1 nM -13.8% | 8.33 nM -15.1% | 100 nM -15.8% | 833.33 nM -15.3% | 10000 nM -13.7%

CCC(C)(CN(C)C)OC(=O)c1ccccc1 (stereo not given) [amyleine]
inactive: 1 nM -1.14% | 8.33 nM 0.02% | 100 nM -0.24% | 833.33 nM -8.42% | 10000 nM -0.23%

CCOC(=O)COc1ccc2c(=O)cc(-c3ccccc3)oc2c1 [efloxate]
inactive: 1 nM -1.98% | 8.33 nM 0.67% | 100 nM 0.32% | 833.33 nM -1.24% | 10000 nM -0.78%

CC(=O)Oc1ccccc1C(=O)Oc1cccc(CO[N+](=O)[O-])c1
inactive: 1 nM -1.24% | 8.33 nM -0.2% | 100 nM -0.7% | 833.33 nM 0.32% | 10000 nM 3.31%

CC(C)(C)NCC(O)COc1cccc2[nH]c(C#N)cc12 (stereo not given) [cyanopindolol]
inactive: 1 nM 1.56% | 8.33 nM 1.94% | 100 nM 0.47% | 833.33 nM -2.7% | 10000 nM -1.96%

Cc1cccc2c1CC[C@H](CN1CCC(c3c(Cl)cccc3Cl)CC1)C[C@@H]2O
inactive: 1 nM -2.92% | 8.33 nM 0.72% | 100 nM 4.25% | 833.33 nM 1.11% | 10000 nM -8.51%

CN1[C@@H]2C[C@@H](O)C[C@H]1[C@@H]1O[C@@H]12 [scopine]
inactive: 1 nM -0.81% | 8.33 nM -0.43% | 100 nM -0.08% | 833.33 nM 1.5% | 10000 nM -0.8%

C=CCNc1ncnc2ccc(Br)cc12
inactive: 1 nM 2.47% | 8.33 nM 5.36% | 100 nM 4.33% | 833.33 nM 0.12% | 10000 nM 0.96%

Cc1cc(C)cc(C(=O)O[C@H]2C[C@H]3CC[C@@H](C2)N3C)c1 [tropanyl-3,5-dimethylbenzoate]
inactive: 1 nM -1.37% | 8.33 nM 1.19% | 100 nM 2.71% | 833.33 nM -1.34% | 10000 nM 1%

O=C1CCCN1CC#CCN1CCCC1 [oxotremorine-sesquifumarate]
inactive: 1 nM 0.81% | 8.33 nM 2.23% | 100 nM 4.01% | 833.33 nM 3.15% | 10000 nM 0.96%

NCCC(O)(P(=O)(O)O)P(=O)(O)O [pamidronate]
inactive: 1 nM -0.49% | 8.33 nM 2.17% | 100 nM -0.58% | 833.33 nM -3.14% | 10000 nM -1.25%

CN1C(=O)c2c(nn(Cc3ccc(-c4cccc(F)n4)cc3)c2Nc2ccccc2)N2C1=N[C@@H]1CCC[C@@H]12
inactive: 1 nM 0.59% | 8.33 nM 1.65% | 100 nM 2.18% | 833.33 nM 3.15% | 10000 nM 0.62%

CN(C)CCCO[C@@H]1[C@H]2OC(C)(C)O[C@H]2O[C@@H]1[C@H](O)CO [amiprilose]
inactive: 1 nM -4.79% | 8.33 nM -3.54% | 100 nM -5.54% | 833.33 nM -4.16% | 10000 nM -1.28%
